From PubChem BioAssay (NCI)
The panel holds about 83,000 compounds, 20% with a hit somewhere; the sample as a whole holds those more often.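 Values shown are percent growth following 48 h exposure of cells in 96-well plates to a single concentration of compound; below 10 was considered active.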 Active and inactive are the calls of the source.

Legend:
Experiment in all cases: NCI-60 one-dose screen, 48 h (100 = growth as untreated, 0 = no growth, -100 = all killed)
Conditions in all cases: 10 µM unless noted
[1] = system: NCI-H23 lung
[2] = system: NCI-H226 lung
[3] = system: NCI-H322M lung
[4] = system: HOP-62 NSCLC
[5] = system: NCI-H460 lung
[6] = system: HOP-92 NSCLC
[7] = system: NCI-H522 lung
[8] = system: A549/ATCC NSCLC
[9] = system: 786-0 renal
[10] = system: COLO 205 colon
[11] = system: DU-145 prostate
[12] = system: K-562 leukemia
[13] = system: MALME-3M melanoma
[14] = system: MDA-MB-231 breast
[15] = system: RXF 393 renal
[16] = system: SF-268 CNS
[17] = system: SF-295 CNS
[18] = system: SF-539 CNS
[19] = system: UACC-257 melanoma
[20] = system: M14 melanoma

Measured: growth

CN1CCN(Cc2ccc(NC(=O)c3cncc(C#Cc4cnc5cccnn45)c3)cc2C(F)(F)F)CC1
active: [1] -7.84% | [2] -3.9% | [3] 6.52% | [4] -6.79% | [5] -12.6% | [6] -9.42% | [7] -37.1% | [8] 4.87% | [9] 6.51% | [10] -48.1% | [11] 3.43% | [12] 2.91% | [13] -46.5% | [14] -14.4% | [15] -56.3% | [16] -27.9% | [18] -47.9% | [19] 3.46% | [20] -33.5%
inactive: [17] 28.6%

CC(C)CC(NC(=O)OCC1c2ccccc2-c2ccccc21)C(=O)O (stereo not given)
inactive: [1] 101% | [2] 102% | [3] 101% | [4] 103% | [5] 115% | [6] 96.2% | [7] 96.6% | [8] 95.1% | [9] 98% | [10] 111% | [11] 116% | [12] 116% | [13] 109% | [14] 103% | [15] 103% | [16] 112% | [17] 77.2% | [18] 104% | [19] 102% | [20] 105%

Cc1cc(C)c([O-])c(CN(C)CCN(C)Cc2cc(C)cc(C)c2[O-])c1.O=C([O-])c1cccc(C(=O)[O-])n1.[Ti+4]
inactive: [1] 10.4% | [2] 31% | [4] 12.5% | [8] 23.3% | [9] 11.9% | [11] 33.8% | [14] 44.6% | [16] 23.9% | [17] 12.8% | [19] 19.8%
active: [3] 8.44% | [5] -68.7% | [6] -53.1% | [7] -47% | [10] 2.03% | [12] -1.84% | [13] -45.7% | [15] -43.5% | [18] 7.18% | [20] -49.8%

O=C1/C(=C\c2cccn2Cc2ccc(F)cc2)c2ccccc2N1c1c(Cl)cccc1Cl
inactive: [1] 81.1% | [2] 64% | [3] 69.4% | [4] 92.1% | [5] 87.7% | [6] 66% | [7] 77% | [8] 69.4% | [9] 76.6% | [10] 84.9% | [11] 91.2% | [12] 70.8% | [13] 87.6% | [14] 75% | [15] 81.5% | [16] 79.9% | [17] 81.9% | [18] 87.5% | [19] 90.3% | [20] 94.9%

O=C(/C=C/c1cccc([N+](=O)[O-])c1)c1ccc(Nc2nc(N3CCCCC3)nc(N3CCCCC3)n2)cc1
inactive: [1] 98.7% | [2] 74.2% | [3] 103% | [4] 105% | [5] 96% | [6] 102% | [7] 87.2% | [8] 85.7% | [9] 93.9% | [10] 108% | [11] 98.7% | [12] 97.7% | [13] 118% | [14] 103% | [15] 100% | [16] 97.5% | [17] 93.2% | [18] 99.6% | [19] 97.4% | [20] 98%

COc1cc(C2CC(c3ccc(Nc4ccnc5cc(Cl)ccc45)cc3)=NN2c2ccccc2)cc(OC)c1OC (stereo not given)
inactive: [1] 84.4% | [2] 83.6% | [3] 91.2% | [4] 72.8% | [5] 68.9% | [6] 52.5% | [7] 53% | [8] 64.6% | [9] 76.1% | [10] 74.1% | [11] 79.1% | [12] 19.1% | [13] 45.6% | [14] 77.5% | [15] 76.3% | [16] 70.6% | [17] 57.7% | [18] 77% | [19] 84.7% | [20] 55.5%

COc1ccc(/C=C2\Cc3c(Br)cccc3C2=O)c(OC)c1
inactive: [1] 66% | [2] 93.7% | [3] 94.7% | [4] 69.6% | [5] 79.8% | [6] 88.2% | [7] 55.9% | [8] 68.9% | [9] 93% | [10] 80.3% | [11] 87.4% | [12] 64% | [13] 60.2% | [14] 58% | [15] 80.9% | [16] 73.6% | [17] 67.5% | [18] 73.4% | [19] 98.2% | [20] 47%
